Values without a mark were called inactive. Records with an inconclusive call do not appear. A call without a number means that no potency is given here. Activity calls are given as the source filed them. The call rests on the fitted dose curve; in most records, active means well fitted curve in the direction sought with a large enough effect in the repeat runs; inconclusive means weak or mixed curves; inactive means no such curve, though single readings can be large; an effect the other way counts as inactive or inconclusive.
Tests used:
[1] = A CellTox Green Cytotoxicity Assay to monitor cytotoxicity in HEK293 cells - 40 hour (AID 1224871); further: nearly all actives have a fitted effect of over 45% in size
Procedure, shortened: (§1)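 Read-out: fluorescence of a cell-impermeant cyanine dye staining DNA of dead cells, proportional to cytotoxicity. HEK293, 600 cells/well with reagent, compound (23 nL DMSO) added after 5 h; reads at 0, 8, 16, 24, 32, 40 h.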

[2] = qHTS RealTime-Glo MT Cell Viability Assay in HEK293 cells - 16 hour (AID 1224872); further: nearly all actives have a fitted effect of over 50% in size; further: potency means the concentration at half of the fitted maximal effect
Procedure, shortened: (§2)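 HEK293 cells were seeded at 600 cells/well together with NanoLuc luciferase and cell-permeant prosubstrate, preincubated 5 h at 37 C/5% CO2, then given compound in DMSO by pintool. Luminescence from viable-cell prosubstrate reduction was read repeatedly over 40 h.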

[3] = qHTS RealTime-Glo MT Cell Viability Assay in HEK293 cells - 40 hour (AID 1224874); settings: RealTime-Glo luminescence; max response: hits give low values; further: nearly all actives have a fitted effect of over 50% in size; further: potency means the concentration at half of the fitted maximal effect
Procedure, shortened: (§3)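 Luminescence readout at each listed time point; HEK293, 600 cells/well, RealTime-Glo MT reagent added with cells; compounds pinned (23 nL in DMSO) after 5 h at 37 C; continuous culture at 37 C.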

[4] = A CellTox Green Cytotoxicity Assay to monitor cytotoxicity in HEK293 cells - 24 hour (AID 1224875); further: series mostly up to about 77 µM; nearly all actives have a fitted effect of over 45% in size
Procedure, shortened: as §1

[5] = A CellTox Green Cytotoxicity Assay to monitor cytotoxicity in HepG2 cells - 16 hour (AID 1224876); further: nearly all actives have a fitted effect of over 45% in size
Procedure, shortened: (§4)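 HepG2, 600 cells/well premixed w/ CellTox Green; 5 h settle, 37 C/5% CO2; pintool cpd add (DMSO); 37 C, 40 h; fluorescence read at 0, 8, 16, 24, 32, 40 h.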

[6] = qHTS RealTime-Glo MT Cell Viability Assay in HepG2 cells - 32 hour (AID 1224877); further: nearly all actives have a fitted effect of over 55% in size
Procedure, shortened: (§5)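 HepG2 cells were seeded at 600 cells/well together with NanoLuc luciferase and a cell-permeant prosubstrate, preincubated 5 h at 37 C/5% CO2, then pin-dosed with compounds in DMSO. Nonlytic luminescence from viable cells was read at each time point.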

[7] = A CellTox Green Cytotoxicity Assay to monitor cytotoxicity in HepG2 cells - 24 hour (AID 1224878); further: nearly all actives have a fitted effect of over 45% in size
Procedure, shortened: as §4

[8] = A CellTox Green Cytotoxicity Assay to monitor cytotoxicity in HepG2 cells - 40 hour (AID 1224879); further: nearly all actives have a fitted effect of over 40% in size
Procedure, shortened: as §4

[9] = qHTS RealTime-Glo MT Cell Viability Assay in HEK293 cells - 0 hour (AID 1224880)
Procedure, shortened: as §3

[10] = A CellTox Green Cytotoxicity Assay to monitor cytotoxicity in HEK293 cells - 32 hour (AID 1224881); further: nearly all actives have a fitted effect of over 40% in size
Procedure, shortened: as §1

[11] = A CellTox Green Cytotoxicity Assay to monitor cytotoxicity in HepG2 cells - 0 hour (AID 1224882); further: nearly all actives have a fitted effect of over 35% in size
Procedure, shortened: as §4

[12] = A CellTox Green Cytotoxicity Assay to monitor cytotoxicity in HepG2 cells - 32 hour (AID 1224883); further: nearly all actives have a fitted effect of over 50% in size
Procedure, shortened: as §4

[13] = A CellTox Green Cytotoxicity Assay to monitor cytotoxicity in HEK293 cells - 8 hour (AID 1224884); further: nearly all actives have a fitted effect of over 35% in size
Procedure, shortened: as §1

[14] = qHTS RealTime-Glo MT Cell Viability Assay in HepG2 cells - 16 hour (AID 1224885); further: nearly all actives have a fitted effect of over 50% in size
Procedure, shortened: as §5

[15] = qHTS RealTime-Glo MT Cell Viability Assay in HEK293 cells - 24 hour (AID 1224886); further: nearly all actives have a fitted effect of over 50% in size; further: potency means the concentration at half of the fitted maximal effect
Procedure, shortened: as §2

[16] = qHTS RealTime-Glo MT Cell Viability Assay in HEK293 cells - 8 hour (AID 1224887); further: nearly all actives have a fitted effect of over 50% in size; further: potency means the concentration at half of the fitted maximal effect
Procedure, shortened: as §3

[17] = A CellTox Green Cytotoxicity Assay to monitor cytotoxicity in HEK293 cells - 16 hour (AID 1224888); further: nearly all actives have a fitted effect of over 35% in size
Procedure, shortened: as §1

[18] = qHTS RealTime-Glo MT Cell Viability Assay in HepG2 cells - 0 hour (AID 1224889); further: nearly all actives have a fitted effect of over 50% in size
Procedure, shortened: as §5

[19] = A CellTox Green Cytotoxicity Assay to monitor cytotoxicity in HepG2 cells - 8 hour (AID 1224890); further: nearly all actives have a fitted effect of over 45% in size
Procedure, shortened: as §4

[20] = qHTS RealTime-Glo MT Cell Viability Assay in HepG2 cells - 8 hour (AID 1224873); further: nearly all actives have a fitted effect of over 55% in size
Procedure, shortened: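 Real-time viability: cells seeded at 600 per well together with NanoLuc and cell-permeant prosubstrate, compounds added after 5 h incubation. Luminescence tracked at 0, 8, 16, 24, 32 and 40 h of exposure.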

CCCCOC(=O)[C@@H](C)Oc1ccc(Oc2ccc(C#N)cc2F)cc1
Potency [1]: inactive
Potency [2]: 13.7 µM (active)
Potency [3]: 38.7 µM (active)
Potency [4]: inactive
Potency [5]: inactive
Potency [6]: inactive
Potency [7]: inactive
Potency [8]: inactive
outcome [9]: inactive
Potency [10]: inactive
outcome [11]: inactive
Potency [12]: inactive
Potency [13]: inactive
Potency [14]: inactive
Potency [15]: 19.4 µM (active)
Potency [16]: 12.2 µM (active)
Potency [17]: inactive
Potency [18]: inactive
Potency [19]: inactive

c1coc(-c2nc3ccccc3[nH]2)c1
Potency [1]: inactive
Potency [20]: inactive
Potency [4]: inactive
Potency [5]: inactive
Potency [6]: inactive
Potency [7]: inactive
Potency [8]: inactive
outcome [9]: inactive
Potency [10]: inactive
outcome [11]: inactive
Potency [12]: inactive
Potency [13]: inactive
Potency [14]: inactive
Potency [17]: inactive
Potency [18]: inactive
Potency [19]: inactive

CC(C(O)c1ccccc1)N(C)C/C=C/c1ccccc1 (centres undefined)
Potency [1]: inactive
Potency [20]: inactive
max response [3]: -19.6%
Potency [4]: inactive
Potency [5]: inactive
Potency [6]: inactive
outcome [9]: inactive
Potency [10]: inactive
outcome [11]: inactive
Potency [13]: inactive
Potency [14]: inactive
Potency [15]: inactive
Potency [16]: inactive
Potency [17]: inactive
Potency [19]: inactive

O=C(Nc1ccccc1)N(Cc1ccc(Cl)cc1)C1CCCC1
Potency [1]: inactive
Potency [2]: 21.9 µM (active)
Potency [3]: 24.5 µM (active)
Potency [4]: inactive
Potency [5]: inactive
Potency [7]: inactive
Potency [8]: inactive
outcome [9]: inactive
Potency [10]: inactive
outcome [11]: inactive
Potency [12]: inactive
Potency [13]: inactive
Potency [15]: 21.9 µM (active)
Potency [16]: 24.5 µM (active)
Potency [17]: inactive
Potency [18]: inactive
Potency [19]: inactive

CCCCc1c(C)nc(NCC)[nH]c1=O
Potency [1]: inactive
Potency [20]: inactive
Potency [4]: inactive
Potency [5]: inactive
Potency [6]: inactive
outcome [9]: inactive
Potency [10]: inactive
outcome [11]: inactive
Potency [16]: 21.9 µM (active)
Potency [17]: inactive
Potency [18]: inactive
Potency [19]: inactive

[Cl][Sn]([Cl])([Cl])[Cl]
Potency [2]: inactive
Potency [20]: inactive
Potency [5]: inactive
Potency [6]: inactive
Potency [7]: inactive
Potency [8]: inactive
outcome [9]: inactive
outcome [11]: inactive
Potency [12]: inactive
Potency [13]: inactive
Potency [14]: inactive
Potency [18]: inactive
Potency [19]: inactive

CCOP(=S)(Oc1cnc(C(C)(C)C)nc1)OC(C)C (centres undefined)
Potency [2]: inactive
Potency [20]: inactive
max response [3]: -10.5%
Potency [5]: inactive
Potency [6]: inactive
Potency [7]: inactive
Potency [8]: inactive
outcome [9]: inactive
outcome [11]: inactive
Potency [12]: inactive
Potency [14]: inactive
Potency [15]: inactive
Potency [16]: inactive
Potency [17]: inactive
Potency [18]: inactive
Potency [19]: inactive

C#C[C@]1(O)C=C[C@H]2[C@@H]3CCC4=CC(=O)CC[C@@H]4[C@H]3CC[C@@]21CC
Potency [1]: inactive
Potency [20]: inactive
Potency [4]: inactive
Potency [5]: inactive
Potency [6]: inactive
Potency [7]: inactive
Potency [8]: inactive
outcome [9]: inactive
Potency [10]: inactive
outcome [11]: inactive
Potency [13]: inactive
Potency [14]: inactive
Potency [16]: inactive
Potency [17]: inactive
Potency [19]: inactive

CC1CCCCC1NC(=O)Nc1ccccc1 (centres undefined)
Potency [1]: inactive
Potency [20]: inactive
Potency [4]: inactive
Potency [5]: inactive
Potency [6]: inactive
Potency [7]: inactive
Potency [8]: inactive
outcome [9]: inactive
Potency [10]: inactive
outcome [11]: inactive
Potency [12]: inactive
Potency [13]: inactive
Potency [15]: inactive
Potency [17]: inactive
Potency [19]: inactive

CN1CCC(O)(c2ccc(F)cc2)C(C(=O)c2ccc(F)cc2)C1 (centres undefined)
Potency [2]: inactive
Potency [20]: inactive
max response [3]: -17.3%
outcome [9]: inactive
Potency [13]: inactive
Potency [14]: inactive
Potency [15]: inactive
Potency [16]: inactive
Potency [17]: inactive
Potency [18]: inactive

COP(=S)(OC)Oc1ccc(S(N)(=O)=O)cc1
Potency [1]: inactive
Potency [2]: inactive
max response [3]: -1.36%
Potency [4]: inactive
Potency [5]: inactive
Potency [6]: inactive
Potency [7]: inactive
Potency [8]: inactive
outcome [9]: inactive
Potency [10]: inactive
outcome [11]: inactive
Potency [12]: inactive
Potency [15]: inactive
Potency [16]: inactive
Potency [17]: inactive
Potency [19]: inactive

Reference: PubChem BioAssay (Tox21)
